From PubChem BioAssay (NCATS)
Records with an inconclusive call do not appear. The source made the active and inactive calls. Calls follow the shape of the dose curve; as a rule, active = well fitted curve in the direction sought with a large enough effect; inconclusive = small, poorly fitted or top-dose-only effect, or another doubt; inactive = no such curve, though single readings can be large; an effect the other way counts as inactive or inconclusive.

Legend:
[1] = system: Zika virus NS2B-NS3 protease (unlinked complex); test: Primary screen GU Rhodamine qHTS for Zika virus inhibitors: Unlinked NS2B-NS3 protease assay (AID 1347159); also: % is scaled to controls: 0 for no effect and ±100 for the full control effect; nearly all actives have a fitted effect of over 60% in size
Method in brief: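 Percent inhibition derives from the 15-min fluorescence change (ex 480, em 540 nm), normalized to no-enzyme and no-inhibitor wells. Reactions contained 25 nM NS2B-NS3 complex and 1.5 microM substrate in 10 mM Tris-HCl pH 8.0.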

[2] = system: Zika virus NS2B-NS3 protease (linked construct); test: Primary screen NINDS Rhodamine qHTS for Zika virus inhibitors (AID 1347160); also: nearly all actives have a fitted effect of over 55% in size; as to activity change, negative = inhibition: % is scaled to controls: 0 for no effect and ±100 for the full control effect
Method in brief: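 In 10 mM Tris-HCl pH 8.0 containing 0.01% Tween 20, linked NS2B-NS3 protease (25 nM final) is exposed to test compounds for 15 min. Cleavage of 1.5 microM Rhodamine110 substrate is tracked by fluorescence over 15 min.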

[3] = molecular target: Calcium and integrin-binding protein 1 (Homo sapiens) (UniProt Q99828); test: Primary qHTS for Identification of Calcium Integrin Binding Protein 1 (CIB1) Competitor (AID 1508620);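 also: GST tagged CIB1 binding a fluorescein labelled alphaIIb integrin peptide tracer; top concentration of the series differs between compounds; % is scaled to controls: 0 for no effect and ±100 for the full control effect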
Method in brief: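 Fluorescence polarization competition: CIB1-GST (1 uM final) preincubated with compound 15 min at room temperature, then FITC-labeled alphaIIb peptide (100 nM final) added for another 15 min. Polarization read at Ex 480/Em 540.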

[4] = molecular target: Luciferin 4-monooxygenase (Photinus pyralis) (UniProt P08659); test: Primary firefly luciferase (FLuc) qHTS assay for identification of artifact compounds. (AID 1845220); conditions: outcome: dose series up to 54.1 µM unless noted; also: nearly all actives have a fitted effect of over 60% in size;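 as to activity change, negative = inhibition: plate controls were DMSO vehicle for no effect and no enzyme for full effect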
Method in brief: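 In this counter-screen for luciferase artifacts, test compounds met substrate (10 uM each luciferin and ATP) before 10 nM enzyme started the reaction. Light output was measured 5 min later.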

[5] = Primary fluorescence-based thiol-reactive (MSTI) qHTS assay for identification of artifact compounds. (AID 1845221);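 also: thiol-reactive compounds lower the probe fluorescence signal; nearly all actives have a fitted effect of over 65% in size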
Method in brief: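 MSTI probe at 4 uM final in 2% DMSO/PBS pH 7.4; compounds, 1 h at room temperature in dark. Fluorescence Ex/Em 525/598 nm, normalised to Acetyl-MSTI and MSTI, fitted to 4-parameter Hill.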

[6] = system: Nanoluciferase (engineered Oplophorus gracilirostris luciferase); test: Primary Nanoluciferase (NLuc) qHTS assay for identification of artifact compounds. (AID 1845222);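 also: NLuc secreted into diluted conditioned medium of S16 cells; 0% = DMSO and -100% = no enzyme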
Method in brief: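 Using secreted nanoluciferase in S16 culture medium (0.22 um filtered, 1:55 dilution), compounds were preincubated 15 min at RT. Signal was generated with Nano-Glo reagent (1:100) over 5 min.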

[7] = Primary redox qHTS assay for identification of artifact compounds. (AID 1845223);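 also: 0% = DMSO and 100% = reference compound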
Method in brief: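 Amplex Red (25 uM) and HRP (250 mU/mL) in HBSS, with compounds for 15 min, then 250 uM DTT for 30 min, room temperature, dark. Fluorescence 525/598 nm read; normalized to DMSO and 10 uM DA3003; Hill fit.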

[8] = system: HaCat; test: Cytotoxic Profiling of Annotated Libraries Using Quantitative High-Throughput Screening (AID 1296008); conditions: Five cell lines viability, CellTiter-Glo ATP luminescence, 48-72 h; max response: stronger effect = lower value; also: nearly all actives have a fitted effect of over 60% in size; also: potency is read from the fitted curve at half-maximal effect; as to max response: % is scaled to controls: 0 for no effect and ±100 for the full control effect
Method in brief: (§1)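 Compounds were pin-transferred onto cells and incubated 48 or 72 hr at 37 degree Celsius, 95% humidity. CellTiter-Glo was added, plates sat 10 min at room temperature, then ATP-coupled luminescence was imaged as the viability read-out.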

[9] = system: NIH3T3; test: as above; conditions: Five cell lines viability, CellTiter-Glo ATP luminescence, 48-72 h; max response: stronger effect = lower value
Method in brief: as §1

[10] = system: C33A; test: Primary qHTS to identify gynecologic anti-cancer compounds using libraries of approved drugs and bioactive compounds (AID 1345084); conditions: Gynecologic cancer cell panel viability, ATPlite luminescence, 48 h; series mostly up to 57.5 µM; also: nearly all actives have a fitted effect of over 55% in size; also: potency is read from the fitted curve at half-maximal effect; as to activity change, negative = cytotoxicity: % is scaled to controls: 0 for no effect and ±100 for the full control effect
Method in brief: (§2)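 Cells, 1,000 per well, plated 16 h, then exposed 48 h at 37 C to compounds. Viability by ATPlite luminescence after 15 min at room temperature.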

[11] = system: CASKI; test: as above; conditions: Gynecologic cancer cell panel viability, ATPlite luminescence, 48 h; series mostly up to 57.5 µM
Method in brief: as §2

[12] = system: JEG-3; test: as above; conditions: Gynecologic cancer cell panel viability, ATPlite luminescence, 48 h; series mostly up to 57.5 µM
Method in brief: as §2

[13] = system: OV90; test: as above; conditions: Gynecologic cancer cell panel viability, ATPlite luminescence, 48 h; series mostly up to 57.5 µM
Method in brief: as §2

[14] = system: Tov-21-G; test: as above; conditions: Gynecologic cancer cell panel viability, ATPlite luminescence, 48 h; series mostly up to 57.5 µM
Method in brief: as §2

[15] = molecular target: Phospholipid hydroperoxide glutathione peroxidase GPX4 (Homo sapiens) (UniProt P36969); test: Primary qHTS Assay for Inhibitors of Recombinant Selenoprotein Glutathione Peroxidase 4 (GPX4) (AID 1845192); also: nearly all actives have a fitted effect of over 65% in size
Method in brief: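 GR-coupled readout: 100 nM GR, 1 mM GSH, 0.5 mM NADPH; NADPH fluorescence (ex 340/em 450 nm) read at t=0 and after 15 min RT. GPX4 200 nM, preincubated 30 min with compound; substrate 0.5 mM CHP.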

[16] = system: Es-2; test: Primary qHTS to identify gynecologic anti-cancer compounds using libraries of approved drugs and bioactive compounds (AID 1345084); conditions: Gynecologic cancer cell panel viability, ATPlite luminescence, 48 h; series mostly up to 57.5 µM; also: nearly all actives have a fitted effect of over 55% in size; also: potency is read from the fitted curve at half-maximal effect
Method in brief: as §2

[17] = system: Hek293T; test: as above; conditions: Gynecologic cancer cell panel viability, ATPlite luminescence, 48 h, control line for the selectivity index; series mostly up to 57.5 µM
Method in brief: as §2

[18] = system: Tov112D; test: as above; conditions: Gynecologic cancer cell panel viability, ATPlite luminescence, 48 h; series mostly up to 57.5 µM
Method in brief: as §2

[19] = molecular target: Glutathione peroxidase 1 (Homo sapiens) (UniProt P07203); test: Primary qHTS Assay for Inhibitors of Recombinant Selenoprotein Glutathione Peroxidase 1 (GPX1) (AID 1845191); also: nearly all actives have a fitted effect of over 65% in size
Method in brief: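 Recombinant GPX1 (10 nM final) was preincubated with compound for 30 min at room temperature, then reacted with 1 mM GSH, 0.5 mM CHP, 0.5 mM NADPH and 100 nM glutathione reductase; NADPH fluorescence (340/450 nm) was read at 0 and 15 min.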

[20] = system: PA-1; test: Primary qHTS to identify gynecologic anti-cancer compounds using libraries of approved drugs and bioactive compounds (AID 1345084); conditions: Gynecologic cancer cell panel viability, ATPlite luminescence, 48 h; series mostly up to 57.5 µM; also: nearly all actives have a fitted effect of over 55% in size; also: potency is read from the fitted curve at half-maximal effect
Method in brief: as §2

Chain of Phospholipid hydroperoxide glutathione peroxidase GPX4 (Homo sapiens) (P36969 whole entry, looked up): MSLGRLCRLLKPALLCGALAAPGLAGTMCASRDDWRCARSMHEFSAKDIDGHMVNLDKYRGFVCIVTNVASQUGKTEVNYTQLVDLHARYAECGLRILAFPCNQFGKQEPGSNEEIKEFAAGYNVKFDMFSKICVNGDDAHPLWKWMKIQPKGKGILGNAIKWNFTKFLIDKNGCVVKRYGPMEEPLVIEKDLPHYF
Chain of Glutathione peroxidase 1 (Homo sapiens) (P07203 whole entry, looked up): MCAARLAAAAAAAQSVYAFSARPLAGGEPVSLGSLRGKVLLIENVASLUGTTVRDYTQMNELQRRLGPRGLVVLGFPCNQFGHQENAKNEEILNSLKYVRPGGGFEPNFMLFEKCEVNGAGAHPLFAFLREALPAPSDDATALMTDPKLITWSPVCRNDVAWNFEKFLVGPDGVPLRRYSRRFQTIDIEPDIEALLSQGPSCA
Chain of Calcium and integrin-binding protein 1 (Homo sapiens) (Q99828 whole entry, looked up): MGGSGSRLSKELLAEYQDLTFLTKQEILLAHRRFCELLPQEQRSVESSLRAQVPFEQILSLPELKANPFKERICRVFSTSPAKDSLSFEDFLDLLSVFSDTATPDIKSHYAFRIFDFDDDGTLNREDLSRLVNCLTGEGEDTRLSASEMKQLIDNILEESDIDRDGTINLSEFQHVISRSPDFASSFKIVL

C[C@@H]1Cc2c(Cl)cc(C(=O)N[C@@H](Cc3ccccc3)C(=O)O)c(O)c2C(=O)O1
inactive: Potency [1] | Potency [2] | Potency [3] | outcome [4] | Potency [5] | Potency [6] | Potency [7] | outcome [8] | max response [9] -8.41% | Potency [10] | Potency [11] | Potency [12] | Potency [13] | Potency [14]

Cc1ccc(-n2nccn2)c(C(=O)N2CCN(c3nc4cc(Cl)ccc4o3)CCC2C)c1 (configuration not stated)
inactive: Potency [1] | Potency [2] | Potency [3] | Potency [15] | outcome [4] | Potency [5] | Potency [6] | outcome [8] | outcome [9] | Potency [10] | Potency [11] | Potency [16] | Potency [17] | Potency [12] | Potency [13] | Potency [14] | Potency [18]

CC(C)(O)/C=C/C(=O)[C@](C)(O)[C@H]1[C@H](O)C[C@@]2(C)[C@@H]3CC=C4[C@@H](C[C@H](O)C(=O)C4(C)C)[C@]3(C)C(=O)C[C@]12C
inactive: Potency [1] | Potency [2] | Potency [3] | Potency [19] | Potency [15] | outcome [4] | Potency [5] | Potency [10]
active: Potency [9] 3.17 µM | Potency [11] 1.41 µM | Potency [13] 1.26 µM | Potency [20] 2.51 µM | Potency [14] 1.26 µM

CCOC(=O)c1ccnc2cc(C(OCCN3CCCCC3)c3ccccc3Cl)sc12 (configuration not stated)
inactive: Potency [1] | Potency [2] | Potency [3] | Potency [19] | Potency [15] | outcome [4] | Potency [5] | Potency [6] | Potency [7] | outcome [8]

COc1ccc(CC2C(=O)NC(C)C(=O)N(C)C3Cc4ccc(cc4)Oc4cc(ccc4OC4OC(CO)C(O)C(O)C4O)CC(C(=O)NC(C)C(=O)NC(CCC(=O)O)C(=O)N2C)N(C)C3=O)cc1 (configuration not stated)
inactive: Potency [2] | Potency [3] | Potency [19] | Potency [15] | activity change, negative = inhibition [4] -19.1% [at 11.6 µM] | activity change, negative = thiol reactive [5] -0.882% [at 11.5 µM] | activity, negative = inhibition [6] -15.7% [at 11.6 µM] | outcome [8] | activity change, negative = cytotoxicity [11] -30.7% [at 11.6 µM] | activity change, negative = cytotoxicity [12] -7.62% [at 11.6 µM] | activity change, negative = cytotoxicity [13] -30.8% [at 11.6 µM]
active: Potency [20] 7.08 µM

Cc1sc2c(c1C)C(c1ccc(Cl)cc1)=N[C@@H](CC(=O)Nc1ccc(O)cc1)c1nnc(C)n1-2
inactive: Potency [2] | Potency [3] | Potency [19] | Potency [15] | outcome [4] inactive [at 11.6 µM] | activity change, negative = thiol reactive [5] 36.2% [at 11.5 µM] | outcome [8] | activity change, negative = cytotoxicity [10] -1.06% [at 11.6 µM] | activity change, negative = cytotoxicity [17] -11.9% [at 11.6 µM] | activity change, negative = cytotoxicity [12] -12.8% [at 11.6 µM] | activity change, negative = cytotoxicity [18] -20.5% [at 11.6 µM]

Cc1sc2c(c1C)C(c1ccc(Cl)cc1)=NC(CC(=O)OC(C)(C)C)c1nnc(C)n1-2 (configuration not stated)
active: Potency [20] 2 µM
inactive: Potency [2] | Potency [3] | Potency [15] | outcome [4] | Potency [5] | Potency [6] | Potency [7] | Potency [10] | Potency [17] | Potency [12] | Potency [13]

CC(C)OC(=O)c1ccnc2cc(C(OCCN3CCCCC3)c3ccccc3Cl)sc12 (configuration not stated)
inactive: Potency [1] | Potency [2] | Potency [3] | Potency [19] | outcome [4] | Potency [5] | Potency [6] | outcome [8] | Potency [10] | Potency [11] | Potency [16] | Potency [17] | Potency [12] | Potency [20] | Potency [14] | Potency [18]

COc1ccc(C23CCC(=O)C=C2N(C)CC3)cc1OC (configuration not stated)
inactive: Potency [1] | Potency [2] | Potency [3] | Potency [19] | Potency [15] | outcome [4] | Potency [5] | Potency [6] | Potency [7] | max response [9] -27.9% | Potency [10] | Potency [16] | Potency [17] | Potency [13] | Potency [20] | Potency [14] | Potency [18]

COc1ccc(C(C)(C)C)cc1CN[C@H]1C2CCN(CC2)[C@H]1C(c1ccccc1)c1ccccc1
active: Potency [8] 18.4 µM
inactive: Potency [1] | Potency [2] | Potency [3] | outcome [4] | Potency [5] | Potency [6] | Potency [7] | max response [9] -16.4% | Potency [11] | Potency [17] | Potency [12] | Potency [13] | Potency [20] | Potency [14] | Potency [18]

C=C1[C@@H](O)[C@]2(O)OC[C@]34C2[C@]2(C)C(C[C@H]3OC(=O)[C@H](O)[C@@]14O)C(C)=CC(=O)[C@H]2O (some centres not stated)
inactive: Potency [1] | Potency [2] | Potency [19] | outcome [4] inactive [at 25.7 µM] | Potency [5] | Potency [6] | Potency [7] | max response [8] 3.98% | max response [9] -5.4% | Potency [11] | Potency [16] | Potency [12] | Potency [13] | Potency [14]

CC1CCCCCC(=O)c2c(O)cc(O)cc2CC(=O)O1 (configuration not stated)
inactive: Potency [1] | Potency [2] | Potency [3] | Potency [19] | Potency [15] | outcome [4] | Potency [5] | Potency [6] | Potency [7] | outcome [8] | max response [9] 2.84% | Potency [10] | Potency [11] | Potency [16] | Potency [17] | Potency [12] | Potency [13] | Potency [20] | Potency [14] | Potency [18]
